Measured values as given in PubChem BioAssay.
The source made the active and inactive calls. Unless noted, how the calls were made is not given here.

Key:
[1] = tested on: Wnt5a (protein binding on small-molecule microarray); experiment: small molecules binding Wnt5a protein – biophysical, small-molecule microarray, 635/667 nm fluorescence, primary screen (AID 1142); settings: 635 nm fluorescence, higher = more signal;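 further: fluorescence read at 667 nm with signal to noise per printed feature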
[2] = ATP-based viability of Huh7 replicon cells – cell-based, CellTiter-Glo luminescence, basal, 48 h, cytotoxicity control for HCV replication inhibitor project, primary screen (AID 1143); settings: higher = more signal, called active from +8 up or from −8 down;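 further: Huh7 hepatoma cells carrying a hepatitis C replication reporter with no stimulus; test concentration not given here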
[3] = Pseudomonas biofilm growth suppression – PAO1 strain, BacTiter-Glo luminescence, LB-PBS, primary screen (AID 1144); settings: P. aeruginosa PAO1 biofilm, 12 h, higher = more signal
[4] = basal CRE-LacZ reporter activity in PC12 – cell-based, unstimulated, primary screen (AID 1145); settings: no forskolin, luminescence, 4.5 h, higher = more signal, called active from +8 up or from −8 down
[5] = forskolin-driven CRE-LacZ activity in PC12 – cell-based, CRE-LacZ reporter, forskolin-stimulated, primary screen (AID 1146); settings: luminescence, 4.5 h, higher = more signal, called active from +8 up or from −8 down;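 further: PC12 cells with 6xCRE LacZ reporter stimulated by forskolin 10 µM; beta-galactosidase reporter signal reflecting CREB driven transcription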
[6] = biological target: Streptavidin (Streptomyces avidinii) (UniProt P22629); experiment: compounds binding control protein streptavidin – biophysical, small-molecule microarray, 635/667 nm fluorescence, artefact control for SMM compound annotation, primary screen (AID 1147); settings: higher = more signal;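 further: signal reflects streptavidin binding to arrayed compounds as a control protein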
[7] = probe aInhba binding on compound microarray – biochemical, small-molecule microarray, 635/667 nm fluorescence, primary screen (AID 1148); settings: higher = more signal;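 further: score merges 667nm spot fluorescence with signal-to-noise for antibody binding to printed compounds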
Torsin-1A (Homo sapiens) [8] = biological target: Torsin-1A (Homo sapiens) (UniProt O14656); experiment: TOR1A wild-type binding on microarray – cell lysate, small-molecule microarray, lysate, 635/667 nm, primary screen (AID 1149); settings: COS7 hTOR1A-WT lysate, 635 nm fluorescence, higher = more signal
Torsin-1A (Homo sapiens) [9] = biological target: Torsin-1A (Homo sapiens) (UniProt O14656); experiment: torsin A mutant lysate binding on microarrays – cell lysate, small-molecule microarray, COS7 lysate, 635/667 nm fluorescence, primary screen (AID 1150); settings: COS7 hTOR1A mutant lysate, 635 nm fluorescence, higher = more signal;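 further: score pools 667 nm emission and signal to noise measuring lysate protein binding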
[10] = tested on: Sonic hedgehog protein (Shh); experiment: Sonic hedgehog microarray binding compounds – biochemical, small-molecule microarray, 635/667 nm fluorescence, primary screen (AID 1151); settings: 635 nm fluorescence, higher = more signal;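 further: Shh protein binding to compounds spotted on small-molecule microarray slides; score combines spot fluorescence intensity with signal-to-noise across triplicate slides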
[11] = optical density shifts of acrAB sulA E. coli – strain DRC41, OD650, 48 h, E. coli filamentation inducer project, primary screen (AID 1152); settings: higher = more signal, called active from +8 up or from −8 down;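 further: E. coli MC1000 strain DRC41 lacking acrAB efflux pump and sulA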
[12] = probe aLefty1 binding on compound microarray – biochemical, small-molecule microarray, 635/667 nm fluorescence, primary screen (AID 1153); settings: higher = more signal;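 further: score merges spot fluorescence with signal-to-noise ratio from the scanned slide images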
[13] = plasmodial surface anion channel blockers, osmotic lysis – cell-based, P. falciparum Indochina, OD700, 1 h, primary screen (AID 1154); settings: P. falciparum Indochina infected RBC osmotic lysis, higher = more signal, called active from +8 up or from −8 down
[14] = plasmodial surface anion channel blockers, osmotic lysis – cell-based, P. falciparum Indochina, OD700, 2 h, primary screen (AID 1155);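 further: lysis reports solute entry through the parasite surface anion channel PSAC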; settings: P. falciparum Indochina infected erythrocytes, higher = more signal, called active from +8 up or from −8 down
[15] = changes in parasitized red cell lysis, either direction – P. falciparum Indochina, OD700, 3 h, PSAC antagonist project, primary screen (AID 1156); settings: P. falciparum-infected erythrocytes, osmotic lysis, higher = more signal, called active from +8 up or from −8 down
[16] = plasmodial surface anion channel blockers, osmotic lysis – cell-based, P. falciparum Indochina, OD700, 18 h, primary screen (AID 1157); settings: P. falciparum Indochina infected erythrocytes, osmotic lysis OD700, 18 h; higher = more signal, called active from +8 up or from −8 down
[17] = S6 kinase pathway phospho-S6 level changes – cell-based, A549, cytoblot, luminescence, serum-stimulated, primary screen (AID 1158); settings: 5 h, higher = more signal;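 further: serum-stimulated A549 lung adenocarcinoma cells; signal is phosphorylated S6 detected by cytoblot immunostaining with HRP secondary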
[18] = biological target: NADPH oxidase 2 (Homo sapiens) (UniProt P04839); experiment: compounds shifting NOX2 Amplex Red fluorescence – cell-based, HEK293-NOX2, PMA-stimulated, NOX inhibitor project, primary screen (AID 1159); settings: 45 min, higher = more signal, called active from +8 up or from −8 down; further: test concentration not given here
[19] = biological target: NADPH oxidase 4 (Homo sapiens) (UniProt Q9NPH5); experiment: compounds shifting NOX4 Amplex Red fluorescence – cell-based, HEK293-NOX4, tetracycline-induced, NOX inhibitor project, primary screen (AID 1160); settings: HEK293-NOX4, Amplex Red H2O2 fluorescence, 45 min; higher = more signal, called active from +8 up or from −8 down
[20] = biological target: NADPH oxidase 5 (Homo sapiens) (UniProt Q96PH1); experiment: compounds shifting NOX5 Amplex Red fluorescence – cell-based, HEK293-NOX5, NOX inhibitor project, primary screen (AID 1161); settings: HEK293-NOX5, ionomycin, 45 min, higher = more signal
Chain of NADPH oxidase 5 (Homo sapiens) (Q96PH1 whole entry, looked up): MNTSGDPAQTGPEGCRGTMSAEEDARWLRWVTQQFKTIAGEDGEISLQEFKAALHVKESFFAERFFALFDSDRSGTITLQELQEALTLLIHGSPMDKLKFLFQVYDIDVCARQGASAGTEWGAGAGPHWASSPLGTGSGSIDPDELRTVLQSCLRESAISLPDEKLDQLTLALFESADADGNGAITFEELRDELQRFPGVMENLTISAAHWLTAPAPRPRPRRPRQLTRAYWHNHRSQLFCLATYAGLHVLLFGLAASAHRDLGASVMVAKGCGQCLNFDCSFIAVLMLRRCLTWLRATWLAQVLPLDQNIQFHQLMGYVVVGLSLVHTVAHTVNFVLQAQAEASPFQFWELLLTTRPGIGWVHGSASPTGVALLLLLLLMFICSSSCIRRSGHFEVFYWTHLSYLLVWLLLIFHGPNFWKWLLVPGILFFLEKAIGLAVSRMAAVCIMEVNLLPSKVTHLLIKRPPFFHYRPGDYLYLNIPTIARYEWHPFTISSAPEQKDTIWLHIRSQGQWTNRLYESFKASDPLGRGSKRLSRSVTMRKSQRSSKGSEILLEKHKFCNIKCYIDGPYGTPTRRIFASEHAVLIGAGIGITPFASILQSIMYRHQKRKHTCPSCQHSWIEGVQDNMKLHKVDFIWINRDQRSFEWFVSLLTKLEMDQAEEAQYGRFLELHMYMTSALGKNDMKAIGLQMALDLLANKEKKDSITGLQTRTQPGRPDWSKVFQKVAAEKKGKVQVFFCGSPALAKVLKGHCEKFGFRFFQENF

Chain of NADPH oxidase 2 (Homo sapiens) (P04839 whole entry, looked up): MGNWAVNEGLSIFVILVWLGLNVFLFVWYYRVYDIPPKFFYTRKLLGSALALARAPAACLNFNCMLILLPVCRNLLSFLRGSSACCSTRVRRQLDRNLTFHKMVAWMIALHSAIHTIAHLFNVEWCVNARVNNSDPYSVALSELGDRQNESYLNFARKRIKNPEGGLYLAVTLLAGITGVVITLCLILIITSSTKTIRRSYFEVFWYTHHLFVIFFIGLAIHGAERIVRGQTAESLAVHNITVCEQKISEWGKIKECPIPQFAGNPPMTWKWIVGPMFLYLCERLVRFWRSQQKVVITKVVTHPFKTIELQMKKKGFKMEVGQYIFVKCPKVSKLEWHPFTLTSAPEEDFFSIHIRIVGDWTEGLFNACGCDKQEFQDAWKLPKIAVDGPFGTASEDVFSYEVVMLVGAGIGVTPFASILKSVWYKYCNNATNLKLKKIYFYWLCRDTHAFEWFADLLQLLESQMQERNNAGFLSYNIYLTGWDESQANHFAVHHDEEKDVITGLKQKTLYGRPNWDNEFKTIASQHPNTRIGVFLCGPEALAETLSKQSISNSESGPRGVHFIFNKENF
Chain of Torsin-1A (Homo sapiens) (O14656 whole entry, looked up): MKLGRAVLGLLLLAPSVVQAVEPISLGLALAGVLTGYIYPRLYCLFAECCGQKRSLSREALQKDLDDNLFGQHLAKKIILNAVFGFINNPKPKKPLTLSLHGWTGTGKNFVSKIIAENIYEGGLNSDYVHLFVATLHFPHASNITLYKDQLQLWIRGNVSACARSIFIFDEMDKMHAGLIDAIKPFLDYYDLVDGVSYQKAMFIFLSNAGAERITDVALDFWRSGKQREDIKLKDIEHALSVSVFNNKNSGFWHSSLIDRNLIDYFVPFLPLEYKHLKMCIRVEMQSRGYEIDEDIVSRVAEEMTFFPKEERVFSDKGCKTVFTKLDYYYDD
Chain of NADPH oxidase 4 (Homo sapiens) (Q9NPH5 whole entry, looked up): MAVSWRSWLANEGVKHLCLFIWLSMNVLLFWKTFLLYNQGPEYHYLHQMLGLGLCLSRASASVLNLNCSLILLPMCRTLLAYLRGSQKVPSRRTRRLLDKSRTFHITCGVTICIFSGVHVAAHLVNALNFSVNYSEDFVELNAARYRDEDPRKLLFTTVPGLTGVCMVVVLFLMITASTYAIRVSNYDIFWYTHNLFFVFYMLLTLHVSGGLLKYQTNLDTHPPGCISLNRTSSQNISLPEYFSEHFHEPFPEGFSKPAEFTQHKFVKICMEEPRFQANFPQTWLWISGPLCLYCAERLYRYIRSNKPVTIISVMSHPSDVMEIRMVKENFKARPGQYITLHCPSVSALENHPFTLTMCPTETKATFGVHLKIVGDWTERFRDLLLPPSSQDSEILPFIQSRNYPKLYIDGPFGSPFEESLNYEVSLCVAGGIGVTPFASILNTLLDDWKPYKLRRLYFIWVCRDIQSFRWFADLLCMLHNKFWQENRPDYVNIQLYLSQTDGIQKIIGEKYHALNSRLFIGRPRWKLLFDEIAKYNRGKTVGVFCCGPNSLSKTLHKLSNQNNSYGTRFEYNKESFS
Chain of Streptavidin (Streptomyces avidinii) (P22629 whole entry, looked up): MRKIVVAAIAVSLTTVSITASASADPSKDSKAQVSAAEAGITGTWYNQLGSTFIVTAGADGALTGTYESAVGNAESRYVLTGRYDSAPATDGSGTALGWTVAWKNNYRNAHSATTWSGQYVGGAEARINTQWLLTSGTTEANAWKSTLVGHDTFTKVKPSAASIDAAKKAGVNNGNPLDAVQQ

Compound	composite z-score [1]	z-score [2]	z-score [3]	z-score [4]	z-score [5]	composite z-score [6]	composite z-score [7]	composite z-score (Torsin-1A (Homo sapiens) [8])	composite z-score (Torsin-1A (Homo sapiens) [9])	composite z-score [10]	z-score [11]	composite z-score [12]	z-score [13]	z-score [14]	z-score [15]	z-score [16]	z-score [17]	z-score [18]	z-score [19]	z-score [20]
COc1cc2c(cc1O)C(c1ccc(CN3CCCC3)cc1)N(Cc1ccc([N+](=O)[O-])o1)CC2 (stereo not given)	-0.176	-0.192 (inactive)	0.85 (inactive)	0.299 (inactive)	0.292 (inactive)	-0.231	-0.105	0.714	0.623	-0.0987	-0.715 (inactive)	-0.257	23.1 (active)	7.28 (inactive)	-0.176 (inactive)	0.818 (inactive)	-0.683	-3.89 (inactive)	-2.56 (inactive)	-3.64
COCCOC(=O)N1C(=O)[C@@]2(c3cc(C#CC4=CCCCC4)ccc31)[C@H](c1ccccc1OCCO)N1[C@H](c3ccccc3)[C@H](c3ccccc3)OC(=O)[C@H]1[C@@H]2C(N)=O	0.288	-6.61 (inactive)	-1.73 (inactive)	-2.37 (inactive)	-1.6 (inactive)	0.771	-0.115	1.21	0.137	1.7	1.97 (inactive)	-0.0611	2.66 (inactive)	0.298 (inactive)	-0.714 (inactive)	-0.0482 (inactive)	2.22	1.77 (inactive)	0.548 (inactive)	-0.172
COCCOC(=O)N1C(=O)[C@@]2(c3cc(C#CC4(O)CCCCCC4)ccc31)[C@H](C(=O)NC[C@H](O)c1ccccc1)[C@H]1C(=O)O[C@H](c3ccccc3)[C@H](c3ccccc3)N1[C@@H]2c1ccc(O)cc1	0.233	-0.622 (inactive)	0.588 (inactive)	0.342 (inactive)	0.0418 (inactive)	0.315	0.12	0.415	0.174	1.07	0.664 (inactive)	0.501	0.954 (inactive)	1.01 (inactive)	0.0635 (inactive)	1.05 (inactive)	0.632	1.39 (inactive)	1.02 (inactive)	1.61
O=C1c2ccccc2[C@@]2(Cc3ccccc3N(Cc3ccccc3)C2=O)[C@H](c2ccc(CO)cc2)N1Cc1ccccc1	-0.201	0.579 (inactive)	-0.124 (inactive)	0.0279 (inactive)	0.806 (inactive)	-0.0807	-0.176	-0.953	-0.773	-0.907	-0.757 (inactive)	-0.147	-0.0384 (inactive)	0.0732 (inactive)	0.0046 (inactive)	-0.11 (inactive)	0.244	0.0584 (inactive)	0.572 (inactive)	-0.107
COC(=O)[C@@]1(Cc2ccc(OC)cc2)[C@@H]2[C@@H](CC(=O)[C@H]2CC(=O)C(=O)N2CCCC2)CN1C(=O)c1ccccc1	2.07	-2.82 (inactive)	-0.98 (inactive)	0.779 (inactive)	-0.013 (inactive)	1.7	1.69	0.774	1.27	-0.566	-1.17 (inactive)	2.14	4.55 (inactive)	0.989 (inactive)	1.07 (inactive)	0.986 (inactive)	0.0676	-0.204 (inactive)	0.65 (inactive)	0.26
CCOC(=O)C1=C[C@@H](C(C)(C)C)N(S(=O)(=O)c2ccc(C)cc2)[C@H]1c1ccccc1Cl	0.548	-3.79 (inactive)	1.6 (inactive)	0.986 (inactive)	1.53 (inactive)	1.11	0.029	0.296	0.315	0.577	-1.29 (inactive)	0.208	-0.747 (inactive)	0.627 (inactive)	-0.775 (inactive)	0.193 (inactive)	-0.535	-1.54 (inactive)	-0.44 (inactive)	0.1
COc1ccccc1CN1C(=O)c2ccccc2[C@@H](C(=O)NCCCN(C)C)[C@@H]1c1ccc(CO)cc1	0.0968	-2.77 (inactive)	-1.58 (inactive)	0.531 (inactive)	-0.744 (inactive)	-0.523	0.0028	-0.236	-0.0195	-0.0791	1.21 (inactive)	-0.552	2.02 (inactive)	-0.141 (inactive)	0.445 (inactive)	-0.583 (inactive)	0.506	0.676 (inactive)	-0.436 (inactive)	-2.04
Cc1ccc(S[C@]2(C(=O)NCC(F)(F)F)CC(=O)N(C3CCCCC3)[C@@H]2c2ccc(CO)cc2)cc1	0.0911	-1.09 (inactive)	0.12 (inactive)	-0.529 (inactive)	-0.147 (inactive)	-0.777	-0.176	0.118	1.06	-0.121	0.344 (inactive)	0.123	1.58 (inactive)	0.525 (inactive)	0.621 (inactive)	0.157 (inactive)	-0.14	-0.941 (inactive)	0.03 (inactive)	0.192
